PubChem BioAssay (Tox21)
Inconclusive results are not listed. A call without a number means that no potency is given here. Unmarked numbers belong to inactive results. Active and inactive are the calls of the source. Calls come from the whole dose curve; as a rule, active = well fitted cell-killing curve with a large enough effect in the repeat runs; inconclusive = weak or mixed curves, or effect the other way; inactive = flat fitted curve, though single readings scatter.

Key:
[1] = cAMP Responsive Elements (CRE) small molecule antagonists, cell-based qHTS assay: qHTS cell viability counter screen (AID 2060913); note: nearly all actives have a fitted effect of over 40% in size
In short: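 CRE-bla HEK293T cells were seeded in assay medium with 10% dialyzed FBS, incubated 18 hrs at 37 C, then exposed to compounds plus 0.25 uM final NKH477 for 3 hrs. Viability was read by CellTiter-Glo luminescence after 30 min, in the same wells.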

[2] = cAMP Responsive Elements (CRE) small molecule agonists, cell-based qHTS assay: qHTS cell viability counter screen (AID 2060914);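 note: viability read after 3 h of compound exposure; nearly all actives have a fitted effect of over 50% in size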
In short: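 CRE-bla HEK293T cells in 10% dialyzed FBS medium were exposed to compounds for 3 h at 37C after 18 h plating. CellTiter-Glo was then added in the same wells, and luminescence was read after 30 min at room temperature.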
Potency is the fitted concentration of half-maximal effect.

Compound	Potency [1]	Potency [2]	viability change, negative = cytotoxic [1]	activity change, negative = cytotoxicity [2]
CCOC(=O)c1ncn2c1CN(C)C(=O)c1cc(F)ccc1-2	inactive	inactive	–	–
COC(C)(OC)OC	inactive	inactive	–	–
C=C(C)C1CCC(C)(O)CC1 (stereo not given)	inactive	inactive	–	–
S=C([S-])NCCNC(=S)[S-].[Mn+2]	inactive	inactive	–	–
CC(C)CC(C)(C)C	inactive	inactive	–	–
O=c1oc2c(O)c(O)cc3c(=O)oc4c(O)c(O)cc1c4c23	–	–	2.4% [at 18.9 µM]	-1.77% [at 18.9 µM]
CC(C)(C)CC(C)(C)N	inactive	inactive	–	–
CC(=O)Nc1ccccc1O	inactive	inactive	–	–
CN1C(=O)c2ccc([N+](=O)[O-])cc2C1=O	inactive	inactive	–	–
Cc1ccc(S(=O)(=O)O)c(C)c1	inactive	inactive	–	–
CCCCCCCCCCCCCCCCCC[N+](C)(C)Cc1ccccc1	61.7 µM (active)	55 µM (active)	–	–
CC(C)OC(=O)c1ccccc1C(=O)OC(C)C	inactive	inactive	–	–
ClC/C=C\CCl	inactive	inactive	–	–
C/C(=C1\CCOC(=O)S1)N(C=O)Cc1cnc(C)nc1N	inactive	inactive	–	–
O=C1OC(CN2CCOCC2)CN1/N=C/c1ccc([N+](=O)[O-])o1 (stereo not given)	inactive	inactive	–	–
CCCS(=O)c1ccc2nc(NC(=O)OC)[nH]c2c1 (stereo not given)	inactive	inactive	–	–
COC(=O)CCCC(=O)O	inactive	inactive	–	–
COc1ccc(N)c([N+](=O)[O-])c1	inactive	inactive	–	–
CC/C(C)=N\O[Si](C)(O/N=C(\C)CC)O/N=C(\C)CC	inactive	inactive	–	–
CC(C)(C)C1CCCCC1=O (stereo not given)	inactive	inactive	–	–
Nc1ccc(N=Nc2ccccc2)c(N)c1	inactive	inactive	–	–
Cc1ncc([N+](=O)[O-])n1CC(C)O (stereo not given)	inactive	inactive	–	–
CCn1nc(C)c2c1C(=O)NCC(c1ccc(O)cc1)=N2	inactive	inactive	–	–

Compound	Potency [1]	Potency [2]	viability change, negative = cytotoxic [1]	activity change, negative = cytotoxicity [2]
CCCCOC(O)CC (stereo not given)	inactive	inactive	–	–
CCOC(=O)CCc1ccccc1	inactive	inactive	–	–
COCCCOc1ccnc(CS(=O)c2nc3ccccc3[nH]2)c1C (stereo not given)	inactive	inactive	–	–
C=C1CCC2CC1C2(C)C (stereo not given)	inactive	inactive	–	–
CC1(C)O[C@@H]2C[C@H]3[C@@H]4C[C@H](F)C5=CC(=O)C=C[C@]5(C)[C@@]4(F)[C@@H](O)C[C@]3(C)[C@]2(C(=O)CO)O1	inactive	inactive	–	–
C[Si](C)(C)O[Si](O)(O)O	inactive	inactive	–	–
COC(C)(C)OC	inactive	inactive	–	–
Cc1cc(-n2nc3ccc(Cl)cc3n2)c(O)c(C(C)(C)C)c1	inactive	inactive	–	–
OCC(CO)N[C@H]1C[C@](O)(CO)[C@@H](O)[C@H](O)[C@H]1O	inactive	inactive	–	–
CCCCCCCCCC/C=C/C#N	inactive	inactive	–	–
O=C(O)CCCCCCC(=O)O	inactive	inactive	–	–
C=CCOC(=O)CC(C)C	inactive	inactive	–	–
C[C@]12CC[C@@H]3c4ccc(O)cc4CC[C@H]3[C@@H]1CC[C@@H]2OC(=O)CCC1CCCC1	inactive	inactive	–	–
C[N+](C)(C)CCOC(=O)CCC(=O)OCC[N+](C)(C)C	inactive	inactive	–	–
c1ccc2c(CC3=NCCN3)cccc2c1	inactive	inactive	–	–
CCC(Cl)CC(Cl)C(Cl)C(Cl)C(Cl)C(C)Cl (stereo not given)	–	–	-10.4% [at 18.9 µM]	-0.221% [at 18.9 µM]
Cc1cc(O)c(C(C)(C)C)cc1Sc1cc(C(C)(C)C)c(O)cc1C	21.6 µM (active)	38.5 µM (active)	–	–
CCn1nc(C(=O)O)c(=O)c2cc3c(cc21)OCO3	inactive	inactive	–	–
Cc1cccc(C)c1NC(=O)c1ccc(N)cc1	inactive	inactive	–	–
Nc1ccc(F)cc1	inactive	inactive	–	–
C=C1CC[C@H](O)CC1=C/C=C1\CCC[C@]2(C)[C@@H]([C@H](C)/C=C/[C@H](C)C(C)C)CC[C@@H]12	inactive	inactive	–	–
CN1CCCC(n2nc(Cc3ccc(Cl)cc3)c3ccccc3c2=O)CC1 (stereo not given)	inactive	inactive	–	–
O=C(/N=N/C(=O)OCc1ccccc1)OCc1ccccc1	inactive	inactive	–	–

Compound	Potency [1]	Potency [2]	viability change, negative = cytotoxic [1]	activity change, negative = cytotoxicity [2]
COc1ccc2c(c1)CCCC2=O	inactive	inactive	–	–
CC(C)NCC(O)COc1ccc(CCOCC2CC2)cc1 (stereo not given)	inactive	inactive	–	–
CCCCc1ccc(N)cc1	inactive	inactive	–	–
CCC(C=O)CC	inactive	inactive	–	–
C=C(C)[C@@H]1CC[C@@H](C)C[C@@H]1O	inactive	inactive	–	–
Nc1ccc(C(=O)OCCCOC(=O)c2ccc(N)cc2)cc1	inactive	inactive	–	–
C=CC(=C)CC/C=C(\C)CCC=C(C)C	–	–	13.3% [at 18.9 µM]	-3.29% [at 18.9 µM]
Cc1ccc(/C(=C\CN2CCCC2)c2ccccn2)cc1	inactive	inactive	–	–
O=[N+]([O-])c1cccc(Cl)c1	inactive	inactive	–	–
c1ccc(COCc2ccccc2)cc1	inactive	inactive	–	–
CCCCNC(=O)NS(=O)(=O)c1ccc(N)cc1	inactive	inactive	–	–
CCCCC(CC)C(=O)OCCOCCOCCOCCOC(=O)C(CC)CCCC (stereo not given)	inactive	inactive	–	–
CCCCCCOC(=O)CCCCC	inactive	inactive	–	–
CCC(C)(CN(C)C)OC(=O)c1ccccc1 (stereo not given)	inactive	inactive	–	–
C/C(=N\[Si](C)(C)C)O[Si](C)(C)C	inactive	inactive	–	–
CC(O)COC(C)(C)C (stereo not given)	inactive	inactive	–	–
C/C=C/C(=O)C1=C(C)CCCC1(C)C	inactive	inactive	–	–
Cc1cc(C)nc(NS(=O)(=O)c2ccc(N)cc2)n1	inactive	inactive	–	–
NC(=O)Nc1ccc(Cl)c(Cl)c1	inactive	inactive	–	–
C[C@]12C=CC(=O)C=C1CC[C@@H]1[C@@H]2C(=O)C[C@@]2(C)[C@H]1CC[C@]2(O)C(=O)CO	inactive	inactive	–	–
CCCc1ccc(O)c(OC)c1	inactive	inactive	–	–
CCCCc1ncc(/C=C(\Cc2cccs2)C(=O)O)n1Cc1ccc(C(=O)O)cc1	inactive	inactive	–	–
CC(=O)Nc1ccc(OCCOCCOc2ccc(NC(C)=O)cc2)cc1	inactive	inactive	–	–

Compound	Potency [1]	Potency [2]	viability change, negative = cytotoxic [1]	activity change, negative = cytotoxicity [2]
COc1ccc(OC)c(OC)c1	inactive	inactive	–	–
CCN(CC)C(C)=O	inactive	inactive	–	–
NNC(=O)c1cccc(C(=O)NN)c1	inactive	inactive	–	–
C[N+]12CCC(CC1)C(OC(=O)C(O)(c1ccccc1)c1ccccc1)C2 (stereo not given)	inactive	inactive	–	–
Oc1c(Cl)cc(Cl)c(Cl)c1Cl	inactive	inactive	–	–
Cc1cccc(C)c1O	inactive	inactive	–	–
Cc1ccc(O)c(O)c1	inactive	inactive	–	–
CCCc1ccc(N)cc1	inactive	inactive	–	–
CC(Cc1cccc(C(F)(F)F)c1)NCCOC(=O)c1ccccc1 (stereo not given)	inactive	inactive	–	–
CC(=O)O[Si](C)(OC(C)=O)OC(C)=O	inactive	inactive	–	–
C=C(C)C(=O)OCC(CC)(COC(=O)C(=C)C)COC(=O)C(=C)C	inactive	inactive	–	–
NC/C=C/C(=O)O	inactive	inactive	–	–
CCCCN=C(N)N=C(N)N	inactive	inactive	–	–
C#CCN[C@@H]1CCc2ccccc21	inactive	inactive	–	–
CC(=O)Nc1ccc(C)cc1C	inactive	inactive	–	–
Oc1ccccc1	inactive	inactive	–	–
CC(=O)N/N=C/c1ccc([N+](=O)[O-])o1	inactive	inactive	–	–
CCOc1nc2cccc(C(=O)O)c2n1Cc1ccc(-c2ccccc2-c2nn[nH]n2)cc1	inactive	inactive	–	–
O=C(CC(C(=O)OC1CCCCC1)S(=O)(=O)O)OC1CCCCC1 (stereo not given)	inactive	inactive	–	–
CN1CCN(C2=Nc3cc(Cl)ccc3Nc3ccccc32)CC1	inactive	inactive	–	–
CCN(Cc1cccnc1)C(=O)c1cccc(Cl)c1[C@]1(C)C(=O)N(Cc2ccc(OC)cc2OC)c2ccc(Cl)cc21	inactive	inactive	–	–
NCc1cccc(CN)c1	inactive	inactive	–	–
CC(C)(N)CO	inactive	inactive	–	–

Compound	Potency [1]	Potency [2]	viability change, negative = cytotoxic [1]	activity change, negative = cytotoxicity [2]
COc1cccc2c1C(=O)c1c(O)c3c(c(O)c1C2=O)C[C@@](O)(C(=O)CO)C[C@@H]3O[C@H]1C[C@H](N)[C@H](O)[C@H](C)O1	inactive	inactive	–	–
Oc1ccc(O)cc1	inactive	inactive	–	–
CC(O)C(=O)O (stereo not given)	inactive	inactive	–	–
CCOB(OCC)OCC	inactive	inactive	–	–
C=C(C)[C@H]1CC=C(C)CC1	inactive	inactive	–	–
NC(=O)Cc1cccc(C(=O)c2ccccc2)c1N	inactive	inactive	–	–
CC(C)(O)c1coc(S(=O)(=O)NC(=O)Nc2c3c(cc4c2CCC4)CCC3)c1	inactive	inactive	–	–
NCCc1ccc(O)c(O)c1	inactive	inactive	–	–
CCCCC(CC)CN=C(N)NC(N)=NCCCCCCN=C(N)NC(N)=NCC(CC)CCCC (stereo not given)	21.1 µM (active)	16.8 µM (active)	–	–
O=S(=O)(O)CCN1CCN(CCO)CC1	inactive	inactive	–	–
O=C(/C=C/c1ccccc1)NCCO	inactive	inactive	–	–
CCCCCC(C)OC(=O)COc1ccc(Cl)c2cccnc12 (stereo not given)	inactive	inactive	–	–
CC(CC=O)c1ccccc1 (stereo not given)	inactive	inactive	–	–
C(=C/c1ccccc1)/c1ccccc1	inactive	inactive	–	–
Cc1ccccc1C(OCCN(C)C)c1ccccc1 (stereo not given)	inactive	inactive	–	–
COc1cc2c(cc1OC)C(=O)C(CC1CCN(Cc3ccccc3)CC1)C2 (stereo not given)	inactive	inactive	–	–
C/C=C/CO	inactive	inactive	–	–
O=C1NC2CCCCN2C12CCN(CCCN1c3ccccc3CCc3ccc(Cl)cc31)CC2 (stereo not given)	inactive	inactive	–	–
CCCCc1nc(Cl)c(CO)n1Cc1ccc(-c2ccccc2-c2nn[nH]n2)cc1	inactive	inactive	–	–
C/C(=C\c1ccc(C(=O)O)cc1)c1ccc2c(c1)C(C)(C)CCC2(C)C	inactive	inactive	–	–
CCCCC(CC)CNCC(CC)CCCC (stereo not given)	inactive	inactive	–	–
OCC(CBr)(CBr)CBr	inactive	inactive	–	–
C[C@H]1c2cccc(O)c2C(O)=C2C(=O)[C@]3(O)C(O)=C(C(N)=O)C(=O)[C@@H](N(C)C)[C@@H]3[C@@H](O)[C@@H]21	inactive	inactive	–	–
